Assay outcomes (PubChem)
Shown are actives, neighbours in structure and some others; about 2.7% of the full set was active somewhere.
IP6K1 inhibitor = blocks human inositol hexakisphosphate kinase 1 | IP6K1 kinase, ADP-Glo luminescence, 2 h; active compounds read low | activity change, % (series mostly up to about 58 µM) | Q92551 | 140,000 tested, 0.81% active; in the data active = activity change below about -25%; note: % is set by controls: 0 for no effect and ±100 for the full control effect
Target sequence (Q92551 whole entry, looked up): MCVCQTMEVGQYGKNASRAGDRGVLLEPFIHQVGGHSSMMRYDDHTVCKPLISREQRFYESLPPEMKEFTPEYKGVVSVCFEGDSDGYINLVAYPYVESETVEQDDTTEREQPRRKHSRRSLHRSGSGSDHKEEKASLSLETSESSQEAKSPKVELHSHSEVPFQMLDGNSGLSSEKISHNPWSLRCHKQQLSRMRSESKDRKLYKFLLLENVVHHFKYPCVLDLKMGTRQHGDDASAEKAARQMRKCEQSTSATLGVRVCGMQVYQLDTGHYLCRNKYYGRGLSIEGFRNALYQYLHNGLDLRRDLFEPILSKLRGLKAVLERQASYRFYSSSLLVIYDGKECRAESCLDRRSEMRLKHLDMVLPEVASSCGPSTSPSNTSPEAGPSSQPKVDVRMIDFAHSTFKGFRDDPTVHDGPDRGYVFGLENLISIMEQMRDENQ
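ADP-Glo luminescence measures ADP made by human IP6K1 during a 2 h RT reaction with ATP/IP6 (mix at 1.3 mM/130 uM); top library doses 57.5 and 19.1 uM final.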
KDM5B inh = blocks human KDM5B histone demethylase activity; 220,000 tested, 2.6% active; KDM5B demethylase, FDH-coupled NADH fluorescence (FDH is formaldehyde dehydrogenase); Q9UGL1; AID 1347165; Potency, µM (titrated, usually from 57.7 µM), most hits filed as inhibitors; active = well fitted inhibition curve with a large enough effect; inconclusive = small, poorly fitted or top-dose-only effect; inactive = no such curve, though single readings can be large or run the other way; note: potency is the fitted concentration of half-maximal effect; 0% is about no effect; nearly all actives have a fitted effect of over 70% in size
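KDM5BΔAP (200 nM final) in 50 mM HEPES pH 7.5, 0.01% Tween-20 was preincubated 10 min at RT with compound over a concentration range. Substrate mix (H3K4me3 12.5 µM, α-KG 25 µM, Fe²⁺, ascorbate, NAD⁺, FDH) was added, and NADH fluorescence change over 30 min gave dose-response curves.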
* = called active by the depositor; i = inactive; ? = inconclusive; . = no result given; ! = not active in a repeat.

SMILES	IP6K1 inhibitor	KDM5B inh
O=C(NCc1nnc2ccc(-c3ccc(Cl)cc3)nn12)c1cccc(Cl)c1	4	22µM*
O=C(NCCc1nc(-c2cccnc2)no1)C1NCCc2[nH]cnc21 (stereo not given)	14	i
Cc1ccc(CN(C)CC(=O)NC(=O)NC2CCCC2)cc1	.	i
Cn1c(C(=O)N2CCN(c3ccccn3)CC2)nc2nc(-c3ccccc3)c(Cl)cc21	4	35µM*
O=C(CCc1ncc(-c2ccccc2F)o1)Nc1ccc(F)cc1Cl	.	i
COc1cc(OC)c(NC(=O)C2=C(C)C(=O)OC23CCN(C(C)=O)CC3)cc1Cl	-4	i
CCc1noc(-c2cccn3c(CNC(=O)COc4ccc(F)cc4)nnc23)n1	8	22µM*
CN1Cc2ccc(NCc3ccccc3)nc2C(C)(C(=O)Nc2ccccc2)C1 (stereo not given)	20	28µM*
COc1cc(CNC(=O)c2cc(-c3ccc(Cl)cc3Cl)nc3c2cnn3C)cc(OC)c1	8	.
CCOCCCNC(=O)c1cc2c(=O)[nH]c(-c3ccccc3)cn2n1	-3	?
COc1ccc(Br)cc1C[N+]1(C)CCCCC1	.	i
COc1cc(-c2cn(C)c(=O)n3cc(COc4ccnn4C)nc23)ccn1	0	35µM*
COc1ccc(-c2ccnc3nc(C(C)C)nn23)c(F)c1	1	i
O=C(Cc1c[nH]c2ncc(-c3ccccc3)cc12)NCc1ccncc1	-15	28µM*
CCOc1ccc(OC(=O)c2ccccc2C(=O)c2ccccc2)cc1	.	i
COc1ncccc1-c1cc2c(nc1OC)nc(CCc1ccccc1)n2C	10	?
CC(CCc1ccccc1)NC(=O)c1ccc2nccn2c1 (stereo not given)	-4	35µM*
COc1cccc2cc(-c3csc(Nc4ccc(C)cc4)n3)c(=O)oc12	.	i
COc1ccc(-c2cc3c(=O)n(CCNC(=O)c4ccc5c(c4)OCO5)ccn3n2)cc1	-12	6.3µM*
COc1cccc(C(=O)N(Cc2cccc(F)c2)C2CCS(=O)(=O)C2)c1 (stereo not given)	12	i
CN1CCN(S(=O)(=O)c2cc(Br)cc(C(=O)O)c2)CC1	15	i
CN(C)C[C@@H]1CN(Cc2ccccc2)C[C@H]1NC(=O)c1nn(C)c2ccccc12	-5	.
COCc1nc2nc(-c3ccccc3)c(-c3cccc(CO)c3)cc2n1C	13	?
O=C(NCc1ccc2c(c1)OCO2)c1nc(-c2ccc(F)cc2)c2cnccn12	0	?
COc1cc2c(cc1OC)C(CNC(=O)c1cccs1)N(C(=O)Nc1ccccc1)CC2 (stereo not given)	3	i
SMILES	IP6K1 inhibitor	KDM5B inh
COc1ccc(Cl)cc1NS(=O)(=O)c1cc(-c2cc(C(F)(F)F)on2)ccc1OC	.	i
O=C(NC1CCCC1)N1CCN(c2ccc3nnc(C4CC4)n3n2)CC1	31	.
Cn1nc(C(=O)NCc2nnc3ccc(-c4ccccc4)nn23)c2ccccc21	30	?
O=C(NN1C(=O)NC2(CCCCC2)C1=O)c1nn(-c2ccccc2)c(=O)c2ccccc12	.	i
CCN(CC)C(CNS(=O)(=O)c1cccs1)c1ccsc1 (stereo not given)	.	i
O=c1cc(-c2ccncc2)oc2c(-c3cccc(O)c3)nccc12	-18	?
COc1ccccc1C(=O)N[C@H]1[C@H](O)[C@H](O)C[C@@H]1c1ccc(N2CCOCC2)nc1	-4	?
CS(=O)(=O)c1ccc(-c2cnc([C@@H]3COCCN3Cc3ccc(Cl)cc3)[nH]2)cc1	0	?
CC(C)c1ccc2c(c1)C1(CC(=O)Nc3c1sc(C(=O)O)c3-c1ccccc1)C(=O)N2C (stereo not given)	.	i
CC(C)S(=O)(=O)N1CC(Oc2ccc(-c3noc(-c4cccnc4)n3)cc2)C1	-10	28µM*
Cn1ncc2c(C(=O)Nc3cccc(Cl)c3)cc(C(C)(C)C)nc21	-6	.
NC(=O)CSc1nnc(CNC(=O)c2ccc(Cl)cc2)n1-c1ccccc1	.	i
c1cnc2nc(-c3c[nH]c4ccccc34)[nH]c2c1	0	35µM*!
COc1cc(-c2nccc3c(=O)cc(N4CCOCC4)oc23)ccn1	-24	25µM*
CCn1cc(S(=O)(=O)N2CCCCC2CCn2cc(-c3ccccc3)nn2)cn1 (stereo not given)	17	.
Cc1ccccc1OC(=O)C(c1ccccc1)c1ccccc1	.	i
COc1ccc(-c2cc(C(=O)NC3CCNCC3)c3c(C)nn(-c4ccccc4)c3n2)cc1	1	79µM*
O=C(NC1C=CS(=O)(=O)C1)c1ccc2nc(-c3ccc(F)cc3)cn2c1 (stereo not given)	1	25µM*
Cc1ccccc1C(=O)N1C2CCCC1CC(=O)C2	6	i
Cc1[nH]n(-c2ccccc2)c(=O)c1N=Nc1ccc(C(=O)O)cc1	.	i
CN(C)c1ccc(CN2CCC3(CC2)CC(=O)c2ccccc2O3)cc1	8	i
c1cc(Cn2ccc3c(N4CCOCC4)nc(-c4ccc5cn[nH]c5c4)cc32)ccn1	-6	35µM*
CN(Cc1ccccc1)Cc1cc(C[C@H]2CNCC[C@H]2CC(=O)N2CCN(c3ccccn3)CC2)no1	0	18µM*
CCCc1noc(-c2ccn3c(CNC(=O)Cc4cccc(OC)c4)nnc3c2)n1	9	?
OCCN(CCO)CC(O)COc1ccc2ccccc2c1 (stereo not given)	.	i
SMILES	IP6K1 inhibitor	KDM5B inh
COc1ccc(OC)c(CN2CCN(S(=O)(=O)c3ccccc3)CC2)c1	-3	?
COc1ccc(CN2CC(CNc3ccccc3)C3(C2)CN(c2ccccc2)C3)cc1O (stereo not given)	-2	?
COc1ccc(Nc2nnc(-c3cc4cccc(OC)c4oc3=O)s2)cc1	.	i
Cn1nccc1-c1cc2c(ccn2C)c(C(=O)NCc2cccnc2)n1	32	i
O=C(NC1CCNCC1)c1cc(C2CC2)nc2onc(C3CCCN3)c12 (stereo not given)	-4	79µM*
NC(=O)c1cccc2[nH]c([C@H]3CCN(Cc4cccc(Cl)c4)C3)nc12	14	35µM*
CC(=O)c1c(C)n[nH]c1C	.	i
CN(Cc1cccnc1)c1ccc2ncc(Nc3ccc(C(F)(F)F)cc3)n2n1	-21	25µM*
O=C(NCc1cccc(C(F)(F)F)c1)c1cn2cc(-c3ccc(F)cc3)sc2n1	27	.
Cc1ccc(C(=O)NCCn2ccn3nc(-c4ccc(C)cc4C)cc3c2=O)cc1	0	i
CC(Cn1cccn1)Nc1ccc(-c2nc(COc3ccccc3)no2)cn1 (stereo not given)	5	?
COc1ccc(CCC(=O)N[C@@H]2CN(c3ncccn3)C[C@H]2CO)cc1	13	22µM*
COc1ccccc1-c1cc(C(=O)NCC#N)c2cnn(C)c2n1	2	.
COc1cc(OC)cc(C(=O)NC2CCN(c3cc(-c4cccs4)[nH]n3)C2)c1 (stereo not given)	-5	3.5µM*
O=S(=O)(c1ccc(-c2cc(C(F)(F)F)on2)s1)N1CCN(c2ccccc2)CC1	39	i
COc1cccc(-c2ccnc3c(-c4ccccc4)c(C)nn23)c1	4	i
COCC(=O)N[C@H]1CCN(C(=O)COC)[C@H](C(=O)N[C@H](Cc2c[nH]c3ccccc23)C(=O)OC)C1	-5	22µM*
CCC(C(=O)Nc1cccc(OC)c1)n1nnc(C(=O)OC)c1C(=O)OC (stereo not given)	.	i
CC(C)(C)c1nc(C(=O)NCc2ccc(F)cc2)n2ccccc12	0	89µM*
COCCNC(=O)c1nc(-c2ccccc2OC)c2cnccn12	0	32µM*
CC(C)c1ccc(-c2nc3cc(NC(=O)c4cccnc4)ccc3o2)cc1	.	i
